The text below walks through data of PubChem BioAssay (NCI).

Compounds without any hit were thinned out: in the full panel of roughly 83,000, 20% have a hit.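 Plates (96-well) were seeded with cells, treated with compound at one concentration, and incubated for 48 hours before percent growth was determined.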 Unmarked numbers belong to inactive results. Calls of active or inactive are those of the source. Rule for the calls: active = growth percent below 10; inactive = the rest.

Test systems include SR leukemia; RPMI-8226 leukemia; OVCAR-8 ovarian; OVCAR-5 ovarian; OVCAR-4 ovarian; SK-OV-3 ovarian; IGROV1 ovarian; OVCAR-3 ovarian; HS 578T breast; NCI/ADR-RES ovarian; BT-549 breast; MDA-MB-435 melanoma; SW-620 colon; MCF7 breast; HCT-116 colon; HCC-2998 colon; KM12 colon; T-47D breast.
Holding throughout (experiment): NCI-60 one-dose screen, 48 h (100 = growth as untreated, 0 = no growth, -100 = all killed)
What all share (details): 10 µM unless noted

For `Nc1nc(=O)c2ccccc2s1`, the growth is 109% in the assay on SR leukemia; 94.8% in the assay on RPMI-8226 leukemia; 121% in the assay on OVCAR-8 ovarian; 99.6% in the assay with OVCAR-5 ovarian; 125% with OVCAR-4 ovarian; 104% with SK-OV-3 ovarian. In addition, the growth was 122% in the assay with IGROV1 ovarian; 131% in the assay on OVCAR-3 ovarian; 112% in the assay on HS 578T breast; 113% in the assay on NCI/ADR-RES ovarian; 101% in the assay on BT-549 breast; 102% in the assay with MDA-MB-435 melanoma. The growth was 116% in the assay with SW-620 colon; 103% with MCF7 breast; 107% in the assay with HCT-116 colon; 107% in the assay on HCC-2998 colon; 112% with KM12 colon.
As for `N#C/C(=C1C=C/C(=N/O)C(Cl)=C/1)c1ccc(Cl)cc1`, the growth in the assay with SR leukemia is 78.5%; with RPMI-8226 leukemia it was 20.7%; in the assay with OVCAR-8 ovarian, 66.3%; in the assay with OVCAR-5 ovarian, 129%; in the assay on OVCAR-4 ovarian, 88.9%; in the assay on SK-OV-3 ovarian, 121%. For the same compound, the growth with IGROV1 ovarian is 45.4%; in the assay with OVCAR-3 ovarian, 31.7%; in the assay with HS 578T breast, 87.7%; with NCI/ADR-RES ovarian, 63.1%; in the assay on BT-549 breast it was 87.2%; with MDA-MB-435 melanoma, 29.5%. Moreover, the growth was 59.2% with SW-620 colon; 13.7% with MCF7 breast; 1.93% (active) in the assay with HCT-116 colon; 101% with HCC-2998 colon; -46.4% (active) in the assay with KM12 colon.
As for `CC(NNC(C)c1ccccc1)c1ccccc1` (stereo unspecified), the growth in the assay with SR leukemia was 91.9%; with RPMI-8226 leukemia it was 97.8%; in the assay on OVCAR-8 ovarian it was 115%; with OVCAR-5 ovarian, 107%; in the assay on OVCAR-4 ovarian it was 112%; in the assay with SK-OV-3 ovarian it was 110%. Moreover, the growth is 117% with IGROV1 ovarian; 118% with OVCAR-3 ovarian; 128% in the assay on HS 578T breast; 105% in the assay with NCI/ADR-RES ovarian; 113% with BT-549 breast; 112% in the assay with MDA-MB-435 melanoma. In addition, the growth in the assay on SW-620 colon was 96.1%; in the assay on MCF7 breast it was 113%; in the assay with HCC-2998 colon it was 103%; in the assay on KM12 colon, 115%.
On to `OCc1ncc(-c2ccccc2)s1`, for which the growth with SR leukemia was 107%; in the assay on RPMI-8226 leukemia it was 87.6%; in the assay with OVCAR-8 ovarian, 107%; in the assay with OVCAR-5 ovarian, 92.2%; in the assay with OVCAR-4 ovarian it was 97.5%; with SK-OV-3 ovarian it was 99.4%. Besides, the growth was 113% with IGROV1 ovarian; 101% in the assay on OVCAR-3 ovarian; 108% in the assay on HS 578T breast; 22.1% in the assay with NCI/ADR-RES ovarian; 89.8% with T-47D breast; 108% with MDA-MB-435 melanoma. Moreover, the growth with SW-620 colon is 106%; with MCF7 breast, 102%; with HCT-116 colon, 89.5%; in the assay with HCC-2998 colon, 79.6%; in the assay with KM12 colon it was 103%.
On to `CC(C)(C)n1cc(-c2ccnc(NCCCNS(=O)(=O)c3ccc(C(F)(F)F)cc3)c2)c(-c2cccc(O)c2)n1`, for which the growth is -7.63% (active) in the assay on SR leukemia; -9.47% (active) with RPMI-8226 leukemia; 28% in the assay with OVCAR-8 ovarian; 36.1% in the assay with OVCAR-5 ovarian; 41.7% with OVCAR-4 ovarian; 70.1% in the assay with SK-OV-3 ovarian. The growth is 31.3% in the assay with IGROV1 ovarian; 42.5% in the assay with OVCAR-3 ovarian; 23.5% with HS 578T breast; 34.6% with NCI/ADR-RES ovarian; 31.3% in the assay with T-47D breast; 32.2% with MDA-MB-435 melanoma. The growth in the assay on SW-620 colon was 0.471% (active); in the assay on MCF7 breast, 1.14% (active); with HCT-116 colon it was 16.1%; in the assay with HCC-2998 colon it was -63% (active); in the assay on KM12 colon it was -14.2% (active).
With `CCc1cnc(=S)n(-c2ccccc2)c1`, the growth in the assay with SR leukemia was 99.6%; in the assay with RPMI-8226 leukemia, 119%; in the assay with OVCAR-8 ovarian, 113%; with OVCAR-5 ovarian it was 97.3%; in the assay with OVCAR-4 ovarian, 135%; in the assay on SK-OV-3 ovarian, 105%. Further, the growth in the assay with IGROV1 ovarian is 105%; with OVCAR-3 ovarian it was 98.5%; in the assay with HS 578T breast, 108%; in the assay on NCI/ADR-RES ovarian, 98.3%; in the assay on T-47D breast, 112%; with BT-549 breast, 107%. In addition, the growth in the assay with SW-620 colon is 104%; in the assay on MCF7 breast it was 108%; with HCT-116 colon, 93.5%; with HCC-2998 colon, 86.5%; with KM12 colon it was 109%.
As for `O=S(=O)(CC(O)(c1ccccc1)c1ccccc1)CC(O)(c1ccccc1)c1ccccc1`, the growth was 118% in the assay on SR leukemia; 94.7% with RPMI-8226 leukemia; 75.8% in the assay with OVCAR-8 ovarian; 94.9% with OVCAR-5 ovarian; 80.9% with OVCAR-4 ovarian; 77% with SK-OV-3 ovarian. In addition, the growth in the assay with IGROV1 ovarian is 66.5%; with OVCAR-3 ovarian it was 77.1%; with HS 578T breast, 65.3%; in the assay on NCI/ADR-RES ovarian, 86.1%; in the assay with BT-549 breast, 102%; in the assay with MDA-MB-435 melanoma, 89.9%. In addition, the growth was 89.6% in the assay on SW-620 colon; 80.9% with MCF7 breast; 77.7% in the assay with HCT-116 colon; 93.1% in the assay on HCC-2998 colon; 87.6% in the assay with KM12 colon.
As to `COc1ccc(Nc2nc(N)nc3c2CCN(Cc2ccc(OC)cc2OC)C3=O)cc1`, the growth is 60.2% in the assay with SR leukemia; 41.9% in the assay on RPMI-8226 leukemia; 82.6% with OVCAR-8 ovarian; 72.5% in the assay on OVCAR-5 ovarian; 91.2% with OVCAR-4 ovarian; 90.5% in the assay with SK-OV-3 ovarian. The growth in the assay with OVCAR-3 ovarian was 88%; in the assay on HS 578T breast it was 82.7%; with NCI/ADR-RES ovarian, 93.4%; in the assay with T-47D breast, 75.9%; with BT-549 breast, 74.9%; in the assay on MDA-MB-435 melanoma, 79.2%. Moreover, the growth in the assay with SW-620 colon is 80%; with MCF7 breast, 87.7%; with HCT-116 colon, 49.9%; with HCC-2998 colon, 94.2%; in the assay on KM12 colon, 85.1%.
As for `CCOC(=O)C1CCNC(=O)C1=O` (stereo unspecified), the growth with SR leukemia was 88.9%; in the assay with RPMI-8226 leukemia, 96.8%; with OVCAR-8 ovarian, 110%; with OVCAR-5 ovarian, 104%; with OVCAR-4 ovarian, 119%; in the assay with SK-OV-3 ovarian, 117%. Moreover, the growth was 130% in the assay on IGROV1 ovarian; 122% in the assay on OVCAR-3 ovarian; 119% in the assay with HS 578T breast; 107% in the assay with BT-549 breast; 113% in the assay with MDA-MB-435 melanoma; 108% with SW-620 colon. Besides, the growth was 107% in the assay with MCF7 breast, 107% in the assay with HCT-116 colon, 104% with HCC-2998 colon and 109% in the assay on KM12 colon.
